The values below come from article PMC4336329 (PLoS ONE, 2015).

Screen size: about 310,000 compounds; about 14,000 (4.5%) showed an effect of 50% or more. Effects have a minus sign here. This excerpt belongs to a sample that is enriched for strong results.
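Further: peak tail current of the secondary pulse compared with the same well before compound.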

The target of this experiment is human ether-à-go-go-related gene (hERG) potassium channel (human, UniProt Q12809). The experiment is described as follows: primary screen, population patch clamp on CHO cells stably expressing hERG; higher = less effect of the substance.
Sequence of human ether-à-go-go-related gene (hERG) potassium channel (Q12809 whole entry, looked up): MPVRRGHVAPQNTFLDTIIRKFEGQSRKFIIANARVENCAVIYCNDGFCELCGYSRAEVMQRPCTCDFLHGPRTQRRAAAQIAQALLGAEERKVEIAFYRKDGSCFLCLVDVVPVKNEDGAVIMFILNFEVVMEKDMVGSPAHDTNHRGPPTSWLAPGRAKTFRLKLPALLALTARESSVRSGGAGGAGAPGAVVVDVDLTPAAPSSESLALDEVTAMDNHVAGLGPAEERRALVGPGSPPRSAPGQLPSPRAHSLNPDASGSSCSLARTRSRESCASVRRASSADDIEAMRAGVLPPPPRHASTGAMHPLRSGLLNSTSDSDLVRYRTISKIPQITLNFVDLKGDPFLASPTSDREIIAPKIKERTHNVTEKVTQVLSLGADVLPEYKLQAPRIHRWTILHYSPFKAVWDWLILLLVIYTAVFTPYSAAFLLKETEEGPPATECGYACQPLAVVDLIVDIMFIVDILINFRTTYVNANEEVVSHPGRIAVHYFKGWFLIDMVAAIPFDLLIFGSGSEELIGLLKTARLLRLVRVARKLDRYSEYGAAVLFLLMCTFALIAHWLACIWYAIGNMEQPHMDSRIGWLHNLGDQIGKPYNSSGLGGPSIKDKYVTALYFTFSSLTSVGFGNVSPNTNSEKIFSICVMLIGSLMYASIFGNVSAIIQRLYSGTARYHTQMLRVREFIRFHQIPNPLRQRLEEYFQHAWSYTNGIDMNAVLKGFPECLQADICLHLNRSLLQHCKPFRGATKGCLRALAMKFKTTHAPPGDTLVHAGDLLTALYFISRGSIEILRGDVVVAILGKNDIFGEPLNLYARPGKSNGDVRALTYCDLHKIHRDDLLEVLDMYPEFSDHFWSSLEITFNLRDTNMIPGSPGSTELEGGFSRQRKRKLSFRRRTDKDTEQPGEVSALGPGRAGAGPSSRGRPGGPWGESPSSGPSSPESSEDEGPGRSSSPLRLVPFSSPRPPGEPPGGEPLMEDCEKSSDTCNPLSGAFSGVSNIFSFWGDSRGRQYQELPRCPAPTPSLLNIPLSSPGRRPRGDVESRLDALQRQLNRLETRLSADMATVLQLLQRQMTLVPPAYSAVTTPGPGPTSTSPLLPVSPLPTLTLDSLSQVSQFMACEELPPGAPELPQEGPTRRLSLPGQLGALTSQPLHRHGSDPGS
On to `CCN(CC)CCOC(=O)/C=C/c1ccccc1.Cl`, for which the “hERG current change (%, negative = inhibition) at 10uM” value came out at -12.4%.
`Cc1ccc(COC(=O)c2cc(S(=O)(=O)N3CCCCC3)ccc2N2CCOCC2)cc1`: the “hERG current change (%, negative = inhibition) at 10uM” value is given as -13.9%.
The same measure for `CCN(CC)CCn1c(=S)[nH]c2cc(C(=O)NCc3ccccc3Cl)ccc2c1=O`: -76.1%; for `COc1ccc(CNC2CCSc3ccccc32)cc1OC.O=C(O)C(=O)O` (stereo not drawn): 9.97%; for `COc1ccc(CCNC(=O)CSc2nnc3ccc(-c4ccccn4)nn23)cc1OC`: 2.17%.
For `O=C(O)C(=O)O.O=C(c1ccco1)N1CCN(Cc2cccc3ccccc23)CC1`, the “hERG current change (%, negative = inhibition) at 10uM” value is given as -24.3%.
`COc1ccc(OC)c(NC(=O)CSc2ccc(-c3cccnc3)nn2)c1`: the “hERG current change (%, negative = inhibition) at 10uM” value is -17.6%.
Regarding `COc1ccc(NC(=O)N2CCN(c3cccc(C(F)(F)F)c3)CC2)cc1OC`, the “hERG current change (%, negative = inhibition) at 10uM” value is on record as -1.73%.
Take `CCCCN(Cc1nc2ccccc2c(=O)[nH]1)C(=O)CN1C(=O)NC2(CCCCC2)C1=O`: the “hERG current change (%, negative = inhibition) at 10uM” value stood at -41.9%.
Turning to `CCc1ccc(Nc2n[n+](-c3ccccc3)c(/C=C/c3ccccc3)s2)cc1.[Cl-]`, the “hERG current change (%, negative = inhibition) at 10uM” value is on record as -69%.
The same measure for `O=C(NC(Cc1c[nH]c2ccccc12)C(=O)O)/C(=C\c1ccccc1)NC(=O)c1ccccc1` (stereo not drawn): 9.54%; for `CCN(CC)S(=O)(=O)c1ccc(OC)c(NC(=O)CSc2ccccc2)c1`: -72.9%; for `O=C(C1CCCN(S(=O)(=O)c2cccc3nonc23)C1)N1CCC(Cc2ccccc2)CC1` (stereo not drawn): -30.9%.
In the case of `CCOC(=O)N1CCN(c2c(N3CCN(c4cccc(C(F)(F)F)c4)CC3)c(=O)c2=O)CC1`, the “hERG current change (%, negative = inhibition) at 10uM” value is -46.4%.
To `CN1C(C(=O)NCC2CC2)CC2Cn3c(nc4cc(Cl)c(Cl)cc43)C21` (stereo not drawn) belongs -34.3%; to `O=C(CNC(=O)c1ccc(Br)o1)NNC(=O)c1ccccc1O`, -2.55%.
In the case of `O=C1c2ccccc2C(Nc2ccc3c(c2)OCCO3)N1Cc1ccccc1` (stereo not drawn), the “hERG current change (%, negative = inhibition) at 10uM” value was determined as -18.2%.
Take `O=[N+]([O-])c1cccc(CN2CC=C(c3ccc(F)cc3)CC2)c1`: the “hERG current change (%, negative = inhibition) at 10uM” value is reported as -39.2%.
In the case of `O=C(CCN1C(=O)/C(=C/c2cccc(Br)c2)SC1=S)NNC(=O)c1cccnc1`, the “hERG current change (%, negative = inhibition) at 10uM” value is reported as 6.24%.
Consider `CC(=O)N1CCN(CCN=Cc2c(O)n(-c3ccc(F)cc3)c(=S)[nH]c2=O)CC1`, for which the “hERG current change (%, negative = inhibition) at 10uM” value is on record as 22.1%.
To `Cc1ccc(NC(=O)NNC(=O)c2cc3ccccc3cc2O)c(C)c1` belongs 27.4%; to `Clc1ccc(-n2cccc2CN2CCc3c([nH]c4ccccc34)C2c2ccccn2)nc1` (stereo not drawn), -77%.
The same measure for `CNC(=O)CSc1nnc(-c2ccncc2)n1Cc1ccccc1`: 9.26%; for `CN(CC(=O)Nc1ccccc1Cl)C(=O)COC(=O)c1ccccc1[N+](=O)[O-]`: -6.07%.
Turning to `O=C1CCC(C(=O)N2CCC(CO)(Cc3ccc(Cl)cc3)CC2)=NN1`, the “hERG current change (%, negative = inhibition) at 10uM” value was -32.5%.
`COc1ccc(S(=O)(=O)Cc2ccc(C(=O)NCc3ccccc3)o2)cc1`: the “hERG current change (%, negative = inhibition) at 10uM” value is given as -14.3%.
In the case of `O=C(Nc1cccc(Cl)c1)N1CCC(CO)(CCOc2ccccc2)CC1`, the “hERG current change (%, negative = inhibition) at 10uM” value was -58.6%.
Turning to `COCCNC(=O)c1cccc(OC2CCN(Cc3ccccc3OC(F)F)CC2)c1`, the “hERG current change (%, negative = inhibition) at 10uM” value is given as 2.5%.
To `Cc1ccc(Oc2ccccc2/C=C/C(=O)O)cc1` belongs 14.6%.
Regarding `Cc1cccc(CSCc2ccc(C(=O)NC3CCCC3)o2)c1`, the “hERG current change (%, negative = inhibition) at 10uM” value was -55.5%.
Consider `COCCCN1C(=O)/C(=C\c2cccs2)C(C(=O)OC)=C1C`, for which the “hERG current change (%, negative = inhibition) at 10uM” value is given as -31.9%.
Turning to `Cc1cc(C)cc(NC(=O)CSc2nnc(-c3ccccc3)n2N)c1`, the “hERG current change (%, negative = inhibition) at 10uM” value is 6.38%.
Regarding `Cc1cc(C)c2nc(-c3ccccn3)cc(C(=O)n3cccn3)c2c1`, the “hERG current change (%, negative = inhibition) at 10uM” value was determined as 22.9%.
As to `CC(C)CNC(=O)[C@H](Cc1ccccc1)NC(=O)c1ccco1`, the “hERG current change (%, negative = inhibition) at 10uM” value is -6.82%.
Consider `Cc1ccc(C(=O)N2CCN(c3ncnc4c3cnn4-c3ccccc3)CC2)cc1`, for which the “hERG current change (%, negative = inhibition) at 10uM” value is given as -0.928%.
With `Cc1ccccc1/C=N\NC(=O)c1ccc(Cn2cccn2)o1`, the “hERG current change (%, negative = inhibition) at 10uM” value was 4.98%.
Regarding `CCn1c(-c2csc(C(C)C)c2)n[nH]c1=S`, the “hERG current change (%, negative = inhibition) at 10uM” value was determined as 37.1%.
The same measure for `COc1ccc(CCn2c(=S)[nH]c3ccc(N4CCOCC4)cc3c2=O)cc1OC`: 10.2%; for `COc1ccc(-n2nc3c(c2NC(=O)CCCCl)CSC3)cc1`: -1.78%.
The same measure for `COc1ccccc1NS(=O)(=O)/C=C/c1ccccc1`: -16.8%; for `COc1cc(OC)cc(C(=O)N2CCC(C(=O)c3ccc(F)cc3)CC2)c1`: -30.8%; for `O=C(Nc1nnc(-c2cccs2)o1)C1CC1`: 3.93%.
For `COc1ccc(C(=O)N2CCN(C(=O)c3ccncc3)CC2)cc1`, the “hERG current change (%, negative = inhibition) at 10uM” value is given as 12.4%.
As to `Cc1cc(C(=O)Nc2ccc(C(=O)O)cc2)c(C)o1`, the “hERG current change (%, negative = inhibition) at 10uM” value was 23.9%.
`O=C(O)C(=O)O.O=S(=O)(c1ccc(F)cc1)N1CCC(N2CCCCCC2)CC1`: the “hERG current change (%, negative = inhibition) at 10uM” value worked out at -26.3%.
As to `CCOc1ccc(N(C(=O)CNC(=O)c2ccco2)C(C(=O)NC2CCCC2)c2ccncc2)cc1` (stereo not drawn), the “hERG current change (%, negative = inhibition) at 10uM” value is given as -10.7%.
In the case of `O=C(CSc1nnc(-c2ccco2)n1Cc1ccco1)NCc1ccccc1`, the “hERG current change (%, negative = inhibition) at 10uM” value is listed as -50.8%.
With `COCCN1CCN(Cc2cn[nH]c2-c2cc3ccccc3o2)CC1`, the “hERG current change (%, negative = inhibition) at 10uM” value is listed as -6.62%.
The same measure for `Brc1ccc(OCCCCN2CCCCC2)cc1`: -53.6%; for `CN1C(=O)/C(=C\c2ccncc2)SC1=Nc1ccccc1`: -11.2%; for `COc1ccc(NC(=O)NNC(=O)c2ccc(Cl)cc2Cl)cc1OC`: 13%.
For the compound `Cc1nc2ccc(S(=O)(=O)NCC(=O)N3CCc4ccccc4C3)cc2s1`, the “hERG current change (%, negative = inhibition) at 10uM” value was 0.862%.
Regarding `O=[N+]([O-])c1ccccc1CN1CC=C(c2ccc(F)cc2)CC1`, the “hERG current change (%, negative = inhibition) at 10uM” value was determined as -12.8%.
`CN1CCN(C(=O)/C(C#N)=C/c2ccc(F)cc2)CC1.Cl`: the “hERG current change (%, negative = inhibition) at 10uM” value is reported as 6.63%.
The same measure for `Cc1cccc(-c2ncc(CN3CCC(CO)(CCCc4ccccc4)CC3)cn2)c1`: -54.1%.
To `CCc1cc(=O)oc2cc(C)cc(OC(C)C(=O)NCC(O)c3ccccc3)c12` (stereo not drawn) belongs 4.7%; to `Cc1cccc(C(=O)NNC(=O)c2ccccc2-n2cccc2)c1`, 11.7%; to `CCc1noc(C)c1C(=O)OCC(=O)c1ccc(OC)c(OC)c1`, -5.3%.
In the case of `CCc1nc(NCCC(C)C)c(C#N)c2c1CCCC2`, the “hERG current change (%, negative = inhibition) at 10uM” value was 23.4%.
To `CCn1cc(C(=O)NCCC(C)C)c(=O)c2cc(F)c(N3CCN(C(=O)c4ccco4)CC3)cc21` belongs -11.3%; to `CC(C)Sc1nc2c([nH]1)c(=N)ncn2Cc1ccccc1`, -5.52%.
In the case of `COc1cccc(NC(=S)NNC(=O)c2ccccc2OC(F)F)c1`, the “hERG current change (%, negative = inhibition) at 10uM” value is recorded as 12.3%.
On to `COc1cccc(-n2c(=S)sc3c(=O)n(-c4ccccc4C)c(SCC(=O)O)nc32)c1`, for which the “hERG current change (%, negative = inhibition) at 10uM” value is given as 16.5%.
Consider `COc1ccccc1Oc1ccc(S(=O)(=O)N2CCN(C)CC2)cc1`, for which the “hERG current change (%, negative = inhibition) at 10uM” value is -1.98%.
For the compound `O=C(CSc1ccc(-c2ccc(Br)cc2)nn1)N1CCOCC1`, the “hERG current change (%, negative = inhibition) at 10uM” value is reported as -18.7%.
On to `COc1ccccc1N1CCN(C(=O)CSc2nc3ncnc(N)c3[nH]2)CC1`, for which the “hERG current change (%, negative = inhibition) at 10uM” value is recorded as 21.3%.
On to `CCN(CC)CCNC(=O)c1[nH]c2ccc(OCc3ccccc3)cc2c1C`, for which the “hERG current change (%, negative = inhibition) at 10uM” value was -74.6%.
In the case of `O=C(O)c1ccc(CNC(=O)c2ccc(S(=O)(=O)N3CCCCC3)cc2)cc1`, the “hERG current change (%, negative = inhibition) at 10uM” value is recorded as -1.88%.
Take `Cc1ccccc1-c1cnn(-c2cccc([N+](=O)[O-])c2)c1N`: the “hERG current change (%, negative = inhibition) at 10uM” value is given as -56.7%.
For the compound `CCN1CCN(CCCNC(=O)c2cc3c(=O)oc4ccc(C)cc4c3s2)CC1`, the “hERG current change (%, negative = inhibition) at 10uM” value was found to be -19.1%.
For `O=C(N/N=C/C(Br)=C/c1ccccc1)c1ccccc1F`, the “hERG current change (%, negative = inhibition) at 10uM” value was determined as -38.5%.
On to `COc1ccc(S(=O)(=O)N2CCC(C)CC2)cc1N(C)S(=O)(=O)c1ccccc1`, for which the “hERG current change (%, negative = inhibition) at 10uM” value is on record as -2.12%.
`CCc1cccc2c(C(=O)COC(=O)C3=NNC(=O)CC3)c[nH]c12`: the “hERG current change (%, negative = inhibition) at 10uM” value is recorded as -51.6%.
As to `O=C(Nn1cnnc1)c1ccc(Br)s1`, the “hERG current change (%, negative = inhibition) at 10uM” value came out at 13.9%.
Turning to `Cl.c1ccc2c(c1)nc(N1CCCCC1)c1ccccc12`, the “hERG current change (%, negative = inhibition) at 10uM” value is reported as -2.67%.
To `CN(C)CCCN(Cc1ccccc1)C(=S)Nc1ccc(OC(F)F)cc1` belongs -70.3%.
As to `Cc1ccc(C2C=C(c3ccccc3)Nc3ncnn32)cc1` (stereo not drawn), the “hERG current change (%, negative = inhibition) at 10uM” value is recorded as -64.7%.
`COc1cc(C(=O)NC2Cc3ccccc3C2)ccc1OC1CCN(C(C)=O)CC1`: the “hERG current change (%, negative = inhibition) at 10uM” value is listed as 4.22%.
As to `Cc1ccc(-c2nc(CSCC(=O)NC3CCN(Cc4ccccc4)CC3)c(C)o2)cc1`, the “hERG current change (%, negative = inhibition) at 10uM” value is given as -44%.
`O=C(c1ccco1)N1CCN(c2c([N+](=O)[O-])nn(-c3ccc(Cl)cc3)[n+]2[O-])CC1`: the “hERG current change (%, negative = inhibition) at 10uM” value was -57.2%.
On to `Cc1ccc(C(=O)N/C(=C\c2ccc(-c3cccc([N+](=O)[O-])c3)o2)C(=O)NCCCN(C)C)cc1`, for which the “hERG current change (%, negative = inhibition) at 10uM” value is -67.6%.
For the compound `O=C(CCC1CC(=O)Nc2ccccc21)NCc1ccc(F)cc1` (stereo not drawn), the “hERG current change (%, negative = inhibition) at 10uM” value worked out at -17.6%.
Consider `CC1CCCN(C(=O)Cn2nnc(-c3ccccc3F)n2)C1` (stereo not drawn), for which the “hERG current change (%, negative = inhibition) at 10uM” value is on record as 13.8%.
Consider `CCOC(=O)Cc1csc(NC(=O)CCNS(=O)(=O)c2ccc3c(c2)CCC(=O)N3)n1`, for which the “hERG current change (%, negative = inhibition) at 10uM” value is reported as 9.62%.
